Results as given in PubChem BioAssay AID1984 (Sanford-Burnham Center for Chemical Genomics, 2009).
Screen size: about 290,000 compounds; about 35 (0.01%) were called active. The sample holds actives, similar compounds and a random draw of the others, so the mix is not that of the screen.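 Rule for the calls: active = EGFP signal decrease of at least 30% at 10 µM or well 3 SD below plate mean, unless failing retest; inactive = the rest, including hits failing retest or dose response.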

target: p/CIP-EGFP fusion (nuclear receptor coactivator 3, mouse) (UniProt Q05BA5); test: p/CIP-EGFP fusion destabilizers, primary screen, fluorescence, F442A cells (AID 1984); details: 16 h, at 10 µM, hits give high values
Sequence (Q05BA5 1-1403): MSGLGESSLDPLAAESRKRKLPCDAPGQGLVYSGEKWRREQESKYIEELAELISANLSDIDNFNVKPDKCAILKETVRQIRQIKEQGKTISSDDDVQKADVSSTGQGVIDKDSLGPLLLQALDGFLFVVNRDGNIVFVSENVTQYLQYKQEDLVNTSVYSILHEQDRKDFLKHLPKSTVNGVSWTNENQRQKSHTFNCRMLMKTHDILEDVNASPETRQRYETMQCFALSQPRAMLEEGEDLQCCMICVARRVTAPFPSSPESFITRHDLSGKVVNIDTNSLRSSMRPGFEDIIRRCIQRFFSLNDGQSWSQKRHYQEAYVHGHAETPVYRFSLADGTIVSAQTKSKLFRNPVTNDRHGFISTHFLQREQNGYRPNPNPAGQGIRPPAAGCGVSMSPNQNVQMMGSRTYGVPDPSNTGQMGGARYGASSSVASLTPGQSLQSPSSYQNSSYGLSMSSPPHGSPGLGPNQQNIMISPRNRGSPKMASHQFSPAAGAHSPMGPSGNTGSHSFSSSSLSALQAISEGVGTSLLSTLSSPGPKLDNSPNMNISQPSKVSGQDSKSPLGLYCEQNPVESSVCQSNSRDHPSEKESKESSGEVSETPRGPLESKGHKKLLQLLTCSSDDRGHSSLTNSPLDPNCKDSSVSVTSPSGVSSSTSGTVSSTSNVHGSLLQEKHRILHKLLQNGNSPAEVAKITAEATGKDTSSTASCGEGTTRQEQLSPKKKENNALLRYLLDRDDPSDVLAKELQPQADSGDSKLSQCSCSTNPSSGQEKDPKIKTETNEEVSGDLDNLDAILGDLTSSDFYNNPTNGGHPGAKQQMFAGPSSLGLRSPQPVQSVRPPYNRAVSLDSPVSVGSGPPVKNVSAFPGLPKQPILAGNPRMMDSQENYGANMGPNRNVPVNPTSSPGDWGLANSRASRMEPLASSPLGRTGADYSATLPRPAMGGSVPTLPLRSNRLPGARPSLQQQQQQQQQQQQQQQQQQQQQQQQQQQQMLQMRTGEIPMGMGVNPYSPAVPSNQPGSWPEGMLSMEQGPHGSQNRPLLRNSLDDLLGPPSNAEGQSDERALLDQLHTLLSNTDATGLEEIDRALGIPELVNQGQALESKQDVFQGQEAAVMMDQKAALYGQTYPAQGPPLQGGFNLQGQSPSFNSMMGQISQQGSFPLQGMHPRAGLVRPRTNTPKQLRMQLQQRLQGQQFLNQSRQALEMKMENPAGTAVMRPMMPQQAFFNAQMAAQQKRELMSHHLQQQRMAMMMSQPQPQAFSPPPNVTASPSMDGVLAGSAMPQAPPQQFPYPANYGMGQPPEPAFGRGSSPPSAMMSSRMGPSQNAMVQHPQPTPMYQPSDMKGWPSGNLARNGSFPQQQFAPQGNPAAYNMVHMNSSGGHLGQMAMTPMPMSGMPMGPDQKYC

Decrease of EGFP signal, inactive:
CC(NCCc1ccc(S(N)(=O)=O)cc1)C(=O)NCc1ccccc1 (stereo unspecified) -40%, O=S(=O)(NC1CC2CCC1C2)c1ccc(Cl)cc1 (stereo unspecified) -15.4%, COc1ccccc1NC(=S)N1CCN(c2ccc(F)cc2)CC1 -2%, CCCOc1ccc(Cc2c(O)nc(N)[nH]c2=O)cc1C -10.4%, CC1(C)CCSC(/C=C/c2ccccc2)=N1 -5.5%, CSc1ccc(/C=C/C(=O)NC23CC4CC(CC(C4)C2)C3)cc1 0.4%, COCc1c(C(=O)N/N=C(\C)c2ccncc2)nnn1-c1nonc1N 1.8%, O=S(=O)([N-]c1nc2ccccc2nc1-[n+]1ccc(Cc2ccccc2)cc1)c1ccc(Br)s1 -27.8%, CCCc1cc(C(=O)N2CCCC(CO)(CCCc3ccccc3)C2)n(C)n1 (stereo unspecified) -7.2%, COc1ccc2[nH]c(C(=O)N/N=C/c3cc(OC)c(OC)c(OC)c3)cc2c1 -8.7%, Cc1ccc(NS(=O)(=O)c2cc3c(cc2C)NC(=O)CO3)cc1 -4.5%, CCOCCc1nn2c(=O)cc(CSCC(=O)Nc3cccc(C)c3C)nc2s1 4.4%, COc1ccc(N2CCC(N3CCN(C)C(CCO)C3)CC2)cc1 (stereo unspecified) 13.5%, O=C(NCc1ccccc1)C(c1cccnc1)N(C(=O)c1csnn1)c1ccc(F)cc1 (stereo unspecified) -5.9%, Cc1cc2c(=O)n(CC(=O)NCC(=O)Nc3ccc(C(C)C)cc3)cnc2s1 3.7%, COC(=O)c1sc(-c2ccc(C(C)(C)C)cc2)cc1NC(=O)/C=C/C(=O)O -12.7%, O=C(O)/C=C/C(=O)NNc1ccc([N+](=O)[O-])cc1 -13%, Nc1nc(Nc2ccccc2F)nc(NC2CCCCC2)c1[N+](=O)[O-] -4.1%, COc1ccc(CN2CCN(Cc3ccc(OC)c(OC)c3OC)CC2)cc1 -4.7%, C=CCSc1nnc(N2C(=O)C(O)=C(C(=O)c3ccco3)C2c2ccc(F)cc2)s1 (stereo unspecified) -15.4%, Cc1ccc(CNC(=O)CCC(=O)N2CC(C)Sc3ccccc32)cc1 (stereo unspecified) -1.6%, CC(C)CC(O)C1CCN(C(=O)CCc2nnc(-c3ccc4c(c3)OCO4)o2)CC1 (stereo unspecified) -14.9%, O=C(c1ccc2nc(N3CCOCC3)sc2c1)N1CCN(c2ccc(Cl)cc2)CC1 -11.7%, COc1ccc(C(C(=O)NCC2CCCO2)N(C(=O)Cn2nnc3ccccc32)c2ccc(NC(C)=O)cc2)cc1OC (stereo unspecified) -4.9%, O=C(c1cc(COc2ccc(F)cc2F)on1)N1CCOCC1 -0.2%, O=C(NCc1ccco1)/C(=C/c1cccc([N+](=O)[O-])c1)NC(=O)c1ccco1 1%, Cc1ccccc1N1CCN(C2CCCN(C(=O)c3ocnc3C)C2)CC1 (stereo unspecified) -18.6%, COc1cc(/C=N/NC(=O)c2cccnc2)ccc1OC(=O)c1cccc(Br)c1 -4.4%, CS(=O)(=O)N(CC(=O)Nc1ccc(F)cc1)C1CCCCC1 -0.5%, CC(C)CNC(=O)COC(=O)c1ccccc1OCC(=O)Nc1ccc(Br)cc1 -13.9%, Cc1c(C(=O)NCCN(C)C)oc2ccc(S(=O)(=O)N3CCCC3)cc12 -12.5%, O=C(Nc1ccc(C(=O)O)cc1)/C(=C\c1ccccc1)NC(=O)c1ccc(Br)cc1 -17.7%, Cc1c(Cl)c([N+](=O)[O-])nn1CC(=O)NCCCN1CCOCC1 5.3%, COc1cc(/C=C2\C(=N)N3N=C(CC(=O)N4CCOCC4)SC3=NC2=O)cc(OC)c1OC -17%, O=C(NC(=S)Nc1ccc2oc(=O)ccc2c1)c1ccc(-c2cccc(Cl)c2Cl)o1 -4.3%, CN(C)CCN(Cc1ccccc1)S(=O)(=O)c1csc(C(N)=O)c1 15.1%, COC(=O)C1CCCCN1C(=O)c1ccc(OC2CCN(C(C)=O)CC2)c(OC)c1 (stereo unspecified) 0.9%, O=C(Cc1ccccc1Cl)N1CCOCC1 -2.9%, Cc1c2cnn(CC(=O)NCCCN3CC(C)CC(C)C3)c(=O)c2c(C)n1Cc1ccc(Cl)cc1 (stereo unspecified) 0.5%, CCCC[C@H]1COCCS(=O)(=O)N1Cc1cccc(Cl)c1 -5.5%, O=C1COc2ccc(S(=O)(=O)NCCc3ccc(Cl)cc3)cc2N1 8.8%, Cc1cc(NC(=O)c2ccco2)c(=O)n(Cc2c(F)cccc2Cl)c1 -5.8%, Cc1cc(S(=O)(=O)Nc2ccc(C(=O)NCC(c3ccco3)N3CCCC3)cc2)ccc1F (stereo unspecified) -3%, COc1ccc(CCNc2ncnc3c2nnn3Cc2ccccc2)cc1 -4%, COc1ccc(Cc2nnc(N/N=C/c3ccccc3O)[nH]c2=O)cc1OC -4%, O=C(NNC1=C(C(=O)C(F)(F)F)CCC1)c1ccncc1 -15.9%, Cc1ccnc(N2C(=O)c3ccc([N+](=O)[O-])cc3C2=O)c1 -1.5%, COc1ccc2c(C(=O)c3ccc(C)cc3)n(CCC(N)=O)[n+]([O-])c2c1 -5.8%, CC(C)C(C(=O)NCc1ccco1)N(CC1CCCO1)C(=O)CNS(=O)(=O)c1ccc(F)cc1 (stereo unspecified) -1.5%, Cc1cccc(NC(=O)NC2(C)CCS(=O)(=O)C2)c1 (stereo unspecified) -6.6%, O=C(O)C1CCCN1S(=O)(=O)c1ccc(Br)cc1 (stereo unspecified) -0.2%, Cc1ccc(C)c(N2CCN(S(=O)(=O)c3c(C)[nH]c(C)c3C(=O)N3CCCC3)CC2)c1 3.6%, O=C(NCc1ccncc1)C1CCCN(S(=O)(=O)c2ccc(Br)cc2)C1 (stereo unspecified) -8.8%, COc1ccc(NS(=O)(=O)c2cccc3nsnc23)cc1Cl -11.8%, COc1ccc(C(=O)C2CCCN(C(=O)c3cc4nc(C)cc(C)n4n3)C2)cc1F (stereo unspecified) -9.2%, CCn1c(SCC(=O)NC2CC2)nnc1-c1ccccn1 0.1%, Cc1nc2cc(C(F)(F)F)ccc2n1CCNc1nc(-c2cc(Cl)c(N)c(Cl)c2)cs1 -2.4%, CNc1[nH]ncc1[N+](=O)[O-] 11.8%, O=[N+]([O-])c1ccc2oc(-c3cccc(O)c3)nc2c1 7.6%, Cc1cccc(NC(=O)c2ccc([N+](=O)[O-])o2)c1 1.2%, C=CCNC(=S)NNC(=O)COc1c(Cl)cc(Cl)cc1Cl -6.1%, COCc1ccc(CN2CCC(Oc3ccc(C(=O)NCc4ccccn4)cc3)CC2)o1 -10.7%, Cc1ccc(N(Cc2cc(=O)[nH]c3ccccc23)C(=O)CCl)cc1 -8.8%, CS(=O)(=O)N1CCN=C1SCc1ccc(F)cc1 10.9%, COc1ccc(NS(=O)(=O)c2ccc(N3CCN(CCO)CC3)c([N+](=O)[O-])c2)cc1 -28.7%, CCOc1ccc(S(=O)(=O)N2CCC(c3ccccc3)CC2)cc1C(=O)O 2.8%, OC(CNC1CCCC1)COc1ccc(F)cc1 (stereo unspecified) 26.4%, C/C(=N\NC(=O)c1ccc2ccccc2c1)c1cccnc1 -18.3%, CCc1ccc(Oc2coc3cc(O)ccc3c2=O)cc1 -7.6%, CN(C)CCN(C(=O)C1CCCCC1)c1nc2cc3c(cc2s1)OCO3 -21.2%, COc1ccc(OC)c(CCNC(=O)CCn2ccc3cc(S(=O)(=O)N4CCCC4)ccc32)c1 1%, N#CC(C#N)=CN=c1ccn(Cc2ccc(Cl)cc2Cl)cc1 -1.4%, O=C(NCCCn1ccnc1)/C(=C\c1ccccc1F)NC(=O)c1ccccc1 -21.2%, CC(C(=O)N1CCN(c2ccccc2F)CC1)c1ccc([N+](=O)[O-])cc1 (stereo unspecified) 1.2%, COc1ccc(CCNC(=O)CCc2cn(C)c3ccccc23)c(OC)c1 -1.8%, Cc1cc(C)cc(OCC(=O)Nc2cc(NC(=O)COc3cc(C)cc(C)c3)cc(C(=O)O)c2)c1 13.4%, NC(=O)CC(NC(=O)Cc1ccc(Br)cc1)c1ccc(NC2CC3CCC2C3)c([N+](=O)[O-])c1 (stereo unspecified) 3.9%, O=C(Nc1ccc(O)cc1)c1ccc(NC(=O)c2ccco2)cc1 -4.6%, COc1ccc(C)cc1Nc1n[n+](-c2ccccc2)c(-c2cccc(Cl)c2Cl)s1 6.4%, COc1ccccc1N(CC(=O)NC1CCCC1)C(=O)C1(C)CC(=O)N=C2C=CC(C)=CN21 (stereo unspecified) -13.7%, Cc1cccc(-c2nc3ccc(C(=O)NCCN4CCN(C)CC4)cc3nc2-c2cccc(C)c2)c1 -5%, O=C1NC(=O)C(c2ccc(Cl)cc2)N1 (stereo unspecified) -72.8%, CNC(=O)c1sc(NCc2ccccc2OC)nc1C -5%, c1ccc(-n2cccc2)c(N2CCCCC2)c1 -13.4%, C=CCn1c(C23CC4CC(CC(C4)C2)C3)n[nH]c1=S -8.9%, Cc1nn(C)c(Cl)c1CN1CCC(Oc2ccc(C(=O)N3CCCC3)cc2)CC1 -12%, COc1ccccc1NC(=O)CSc1nnc(CNC(=O)c2ccccc2F)o1 -0.3%, COc1ccc(C(=O)C2CCCN(S(=O)(=O)c3cccc(C)c3)C2)c(C)c1 (stereo unspecified) -15.7%, Cn1c(SCc2ccc(F)cc2)nnc1-c1ccncc1 -10.6%, O=C(O)CCCCCNc1ncnc2ccc(Br)cc12 -16.6%, CCc1cccc(NC(=O)CCCN2C(=O)C(c3ccccc3)Oc3cccnc32)c1 (stereo unspecified) 4.5%
